Source: PubChem BioAssay (National Center for Advancing Translational Sciences (NCATS))
Rows were chosen to be rich in hits. Some 19% of all compounds tested hit in one or more screens of this group.
HT1080 IDH1KD tx: toxicity to HT-1080 IDH1 knockdown cells (counter line); HT-1080 IDH1 knockdown viability, ATP luminescence, 48 h; Potency, µM (series often up to 46.1 µM), for inactives: top-dose activity, negative = toxicity, hits mostly cytotoxic; hit rate 2% among 360,000; AID 686971;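 further: 0% = DMSO wells and -100% = cell-free medium wells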
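After a 2 h attachment period, IDH1KD HT-1080 cells took pin-transferred compound for 48 h at 37 °C; ATP-based luminescence after 10 min room-temperature reagent incubation reported viability.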
KB-3-1 tox: kills parental KB-3-1 adenocarcinoma cells; Potency, µM (doses to about 46.1 µM), actives largely listed as cytotoxic; KB-3-1 viability, CellTiter-Glo ATP luminescence, 72 h; hit rate 1.4% among 400,000; further: nearly all actives have a fitted effect of over 60% in size
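Cells are dispensed, compounds pinned in, plates held at 37 °C for 72 h, then CellTiter-Glo is added and luminescence read after 10 minutes. Cell line: parental KB-3-1 in phenol-red-free DMEM, 10% FBS.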
KB-V1 MDR tox: KB-V1 MDR subline cytotoxicity. KB-V1 MDR cells viability, CellTiter-Glo, 72 h. Potency, µM (series often up to 46.1 µM), most hits filed as cytotoxic. AID 1347076. hit rate 3.4% among 400,000; further: nearly all actives have a fitted effect of over 60% in size
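Cytotoxicity via CellTiter-Glo luminescence after 72 h compound exposure at 37 degrees C. Cells: drug-selected KB-V1 line, DMEM phenol-red free plus 10% FBS. Compounds tested at multiple concentrations; normalized data fitted to concentration-effect curves.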
DT40 TDP1 CPT: growth inhibition of DT40 Tdp1-/-;hTDP1 cells with camptothecin (screen for TDP1 inhibitors); chicken DT40 Tdp1-/-;hTDP1 cells + 20 nM CPT, ATP luminescence, 48 h; hit rate 12% among 420,000; Potency, µM (top dose mostly 46.2 µM), inactives show at the highest dose activity change, negative = growth inhibition, usual class: inhibitors; further: nearly all actives have a fitted effect of over 55% in size
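Chicken DT40 Tdp1-/- cells stably complemented with human TDP1 were seeded at 400 cells/well in medium containing 20 nM camptothecin, exposed to pin-transferred compounds, and grown at 37 °C for at least 48 hr. Viability was read as ATP luminescence.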
HT1080NT lethal: kills 2HG-producing HT-1080-NT fibrosarcoma cells; HT-1080-NT fibrosarcoma viability, CellTiter-Glo ATP luminescence, 48 h; Potency, µM (doses to about 46.1 µM), without a hit: top-dose activity, negative = less viability, actives largely listed as cytotoxic; hit rate 1.6% among 360,000; AID 686970;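 further: NT is the 2HG producing partner of a matched IDH1 knockdown line; 0% = DMSO-treated cells and -100% = media-only wells without cells; nearly all actives have a fitted effect of over 55% in size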
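HT-1080-NT fibrosarcoma cells (2HG-overproducing), 750 cells/well in RPMI with 5% FBS, dosed after 2 h and incubated 48 h at 37C. CellTiter-Glo luminescence normalized to DMSO and no-cell wells; concentration-response curves fitted and classed.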
DT40 TDP1 no CPT: qHTS for Inhibitors of human tyrosyl-DNA phosphodiesterase 1 (TDP1): qHTS in cells in absence of CPT | DT40 Tdp1-/- hTDP1 cells, no CPT, ATP luminescence, 48 h | Potency, µM (series often up to 46.2 µM), inactives show at the highest dose activity change, negative = growth inhibition, most hits filed as inhibitors | hit rate 15% among 420,000 | AID 686978, 2013; further: nearly all actives have a fitted effect of over 55% in size
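Chicken DT40 Tdp1-/- cells complemented with human TDP1, screened without camptothecin (DMSO vehicle only), 400 cells/well. Compounds pin-transferred, cells incubated at 37 °C for at least 48 hr. Growth read as ATP-dependent luminescence (CellTiter-Glo, 30 min at RT).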
* hit, by the source's call; i = inactive; ? = inconclusive; . = no result given. The call rests on the fitted dose curve; in most records, active means well fitted curve in the direction sought with a large enough effect; inconclusive means small, poorly fitted or top-dose-only effect, or another doubt; inactive means no such curve, though single readings can be large; an effect the other way counts as inactive or inconclusive. Unless noted, on the % scale 0 is the no-effect control and ±100 the full control effect; potency means the concentration at half of the fitted maximal effect.

SMILES	HT1080 IDH1KD tx	KB-3-1 tox	KB-V1 MDR tox	DT40 TDP1 CPT	HT1080NT lethal	DT40 TDP1 no CPT
O=C(Nc1cccc(OC(=O)c2cccnc2)c1)c1cccnc1	-17%	i	i	10µM*	-10%	10µM*
COc1cccc(OCC(O)CN2CCN(c3ccccn3)CC2)c1 (configuration not stated)	0%	i	i	1%	16%	4%
Cc1cccc(OCCSc2nc(N)cc(N)n2)c1	2%	?	?	?	2%	21µM*
COc1cc(/C=C2\SC(=Nc3ccc(N4CCOCC4)cc3)N(C)C2=O)ccc1OC(C)C(=O)O (configuration not stated)	-6%	?	i	11%	0%	10%
CCOCCCNC(=O)CCCn1nc(C)n2c(cc3sccc32)c1=O	4%	i	i	-20%	-1%	-10%
CC1(c2ccccc2)NC(=O)N(CC(=O)Nc2ccccc2C(=O)N2CCCCC2)C1=O (configuration not stated)	15%	i	i	1%	3%	-20%
Cc1cccc(NC(=O)C2CCN(S(=O)(=O)c3ccc4c(c3)NC(=O)CO4)CC2)c1	-13%	i	?	?	-12%	-16%
COc1ccc(CCn2c(C(C)C)nc3oc4ccccc4c(=O)c3c2=O)cc1	-1%	i	i	?	-8%	29µM*
COc1cccc(/C=C(/C#N)c2nc3ccccc3[nH]2)c1OC(C)C(=O)O (configuration not stated)	8%	i	i	0%	0%	-2%
CCOc1ccccc1C1c2[nH]c3ccccc3c2C[C@H]2C(=O)N(C3CCN(Cc4ccccc4)CC3)CC(=O)N12 (some centres not stated)	?	i	i	5.8µM*	?	16µM*
CCOc1ccc(N(C(C)C(=O)NCCSc2ccc(C)cc2)S(C)(=O)=O)cc1 (configuration not stated)	.	i	i	-28%	.	?
Cc1ccc(NS(=O)(=O)c2ccc(OCC(=O)Nc3cccc([N+](=O)[O-])c3)c(C)c2)cc1	13µM*	i	i	?	?	?
CCCCOc1ccc(CSCCNC(=S)Nc2ccccc2)cc1	?	?	?	18µM*	-19%	?
Cc1oc(-c2ccccc2)nc1CS(=O)CC(=O)N1CCc2ccccc2C1 (configuration not stated)	-4%	i	i	9.2µM*	7%	26µM*
Cc1nc([N+](=O)[O-])c(Br)n1CC(=O)c1ccccc1	?	i	i	18µM*	?	8.2µM*
CC1CCc2cccc3c(O)cc(=O)n1c23 (configuration not stated)	10%	i	i	-15%	8%	?
CCCCNC(=O)c1ccc(C)c(NC(=O)C2=C(C)OCCS2)c1	-13%	i	i	-4%	-8%	13%
COc1ccc(-n2cnc3cc(NC(=O)c4ccco4)ccc32)cc1	-15%	?	16µM*	?	13%	-27%
N#CC(c1ccccc1)C(CC(=O)c1ccccc1)c1ccccc1 (configuration not stated)	-26%	i	?	?	-16%	?
COc1ccccc1CCNC(=O)C(=O)NCC(c1cccs1)S(=O)(=O)c1ccccc1 (configuration not stated)	.	i	?	?	.	?
COc1ccc(N2CCN(C(=O)CNC(=O)c3ccc4ccccc4c3)CC2)cc1	5%	i	?	-1%	9%	-1%
COCCNC(=O)/C(C#N)=C/c1ccccc1Br	2%	i	i	15µM*	0%	16µM*
CCCSCCCNC(=O)c1ccc(C)c(NC(=O)c2nsc3ccccc23)c1	.	i	i	?	.	?
COc1ccc(OCc2cc(C(=O)NCCN3CCCc4ccccc43)no2)c(Cl)c1	-11%	i	?	15µM*	-13%	18µM*
CCCCCCNS(=O)(=O)c1ccc(Cl)s1	-5%	i	i	-15%	12%	?
SMILES	HT1080 IDH1KD tx	KB-3-1 tox	KB-V1 MDR tox	DT40 TDP1 CPT	HT1080NT lethal	DT40 TDP1 no CPT
CCc1cccc(OCC(O)Cn2c(N3CCCCC3)nc3c2c(=O)[nH]c(=O)n3C)c1 (configuration not stated)	6%	i	?	8.2µM*	9%	7.3µM*
O=C(Nn1c(C2CCCCC2)nc2ccccc2c1=O)c1ccc([N+](=O)[O-])cc1Cl	-6%	i	i	2%	?	-2%
O=C(N/N=C/c1ccccc1)c1[nH]c2ccc(Br)cc2c1-c1ccccc1	0.73µM*	0.73µM*	0.82µM*	1.2µM*	0.46µM*	1.2µM*
NC(=O)SCC(=O)Nc1cccc(Cl)c1	8%	i	i	?	7%	?
Nc1ncnc2c1nc(Sc1ccc(Cl)cc1)n2[C@@H]1O[C@@H]2COP(=O)(O)O[C@H]2[C@H]1O	-1%	i	i	-14%	0%	-9%
COC(=O)COc1ccc(S(=O)(=O)N2CCN(c3ccc(F)cc3)CC2)cc1	17%	i	i	-1%	12%	-4%
CSc1nc(O)c(C(c2ccc(O)cc2)c2c(O)nc(SC)[nH]c2=O)c(=O)[nH]1	1%	i	i	-11%	0%	15%
COc1ccc(-n2ncc3c(=O)n(CC(=O)N4CCCc5ccccc54)cnc32)cc1	3%	?	?	?	-1%	23µM*
CCN(CC)S(=O)(=O)c1cc(NS(=O)(=O)c2cccc(C(=O)O)c2)ccc1C	21%	i	i	1%	-24%	-12%
CN(CCC#N)C(=O)CC1(Cc2ccccc2)CCOC(C)(C)C1 (configuration not stated)	-1%	i	i	-11%	-3%	4%
Cc1cc(C(=O)Nc2cccc(-c3nc(CNC(=O)c4ccccc4C(F)(F)F)c(C)o3)c2)c(C)o1	.	.	.	?	.	21µM*
COc1ccc(/C=C2/CCc3ccccc3C2=O)cc1OC	-13%	i	?	?	7%	?
COC(=O)c1ccc(Cn2c(SCc3cccc(C)c3)nc3ccncc32)cc1	.	i	i	?	.	16µM*
Fc1cccc(-c2nnn3c2nc(NCCc2ccccc2)c2ccccc23)c1	.	i	?	5%	.	-14%
COC(=O)N1CCC2(CCCN(Cc3ccccc3)C2)CC1	.	.	.	19%	.	-12%
Cc1ccc(SCCC(=O)Nc2ccccc2C(=O)NC(C)C)cc1	1%	i	2.9µM*	-10%	-7%	?
O=C(CSc1n[nH]c(-c2ccncc2)n1)Nc1ccc(Br)cc1	-1%	i	i	-22%	-1%	-6%
CN(C)CCCC(C)(O)C(Cc1ccccc1)c1ccccc1 (configuration not stated)	-9%	i	i	?	-14%	21µM*
O=C(/C=C/c1ccc(F)cc1)c1ccc(N2CCOCC2)cc1	5%	i	i	21µM*	-2%	?
CCOc1ccc(S(=O)(=O)NCCC(=O)N2CCN(c3ncccn3)CC2)cc1	-3%	i	18µM*	-1%	3%	?
